About 83,000 compounds went through this panel and 20% of them were active in at least one assay; those are over-represented in the sample as a whole.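 Plates (96-well) were seeded with cells, treated with compound at one concentration, and incubated for 48 hours before percent growth was determined.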 Values without a mark were called inactive. Calls of active or inactive are those of the source. Rule for the calls: active = growth percent below 10; inactive = the rest.
Experiments:
Assay in all cases: NCI-60 one-dose screen, 48 h (100 = growth as untreated, 0 = no growth, -100 = all killed)
Settings in all cases: 10 µM unless noted
[1] = test system: NCI-H23 lung
[2] = test system: NCI-H226 lung
[3] = test system: NCI-H322M lung
[4] = test system: HOP-62 NSCLC
[5] = test system: NCI-H460 lung
[6] = test system: HOP-92 NSCLC
[7] = test system: NCI-H522 lung
[8] = test system: A549/ATCC NSCLC
[9] = test system: 786-0 renal
[10] = test system: COLO 205 colon
[11] = test system: DU-145 prostate
[12] = test system: K-562 leukemia
[13] = test system: MALME-3M melanoma
[14] = test system: MDA-MB-231 breast
[15] = test system: RXF 393 renal
[16] = test system: SF-268 CNS
[17] = test system: SF-295 CNS
[18] = test system: SF-539 CNS
[19] = test system: UACC-257 melanoma
[20] = test system: M14 melanoma

Compound	growth [1]	growth [2]	growth [3]	growth [4]	growth [5]	growth [6]	growth [7]	growth [8]	growth [9] [%]	growth [10]	growth [11]	growth [12]	growth [13]	growth [14]	growth [15]	growth [16]	growth [17] [%]	growth [18]	growth [19]	growth [20]
CCOC(=O)NNc1nncc2ccccc12	95.4%	104%	102%	102%	110%	95.1%	103%	104%	99.1	105%	115%	81.9%	99.5%	101%	109%	107%	103	108%	93.3%	108%
COc1ccccc1NC(=O)COc1ccc(/C=C2/Oc3cc4occc4c(OC)c3C2=O)cc1OC	97.1%	101%	115%	101%	114%	99.1%	86.9%	96.6%	96.1	114%	114%	99.4%	115%	99.8%	103%	103%	103	101%	100%	106%
O=C(Nc1ccc(-n2cc(-c3ccncc3)c(-c3ccc(O)c(Cl)c3)n2)cc1)Nc1cccc(Cl)c1Cl	66%	73.7%	79.7%	87.6%	43%	16.5%	66.1%	38.9%	58.3	39.1%	66.4%	39.6%	67.4%	27%	-8.38% (active)	82%	37.6	18.5%	90.7%	46.9%
O=C(Nc1ccc(-n2ccc3c(NC(=O)c4ccccc4)ncnc32)cc1)c1cccc(C(F)(F)F)c1	80.6%	70.8%	62.9%	71.5%	10.2%	81.2%	45.4%	32.7%	56.2	51.9%	35.1%	28.7%	77.3%	51.5%	43.9%	38.9%	33.2	35.5%	60.8%	30.9%
CC(C)Cn1cnc2c3ccccc3nc(NCn3nc(-c4cc(Cl)cc(Cl)c4Cl)oc3=S)c21	80.4%	99%	91.6%	66.4%	110%	50.7%	74%	99.9%	75.5	97.5%	115%	59.6%	116%	82.9%	95%	110%	100	94.7%	99.4%	79.9%
CC1CCc2cc(F)cc3c(=O)c(C(=O)O)cn1c23 (stereo not given)	91.5%	103%	116%	106%	105%	91.9%	110%	104%	87.1	104%	110%	92.6%	99.9%	82.8%	108%	105%	97.6	107%	101%	97.6%
Cc1ccc(/C=C2/C(=O)Nc3cc(Cl)c(-c4csc(N)n4)cc32)cc1	75%	80.8%	81.4%	71.7%	81.1%	79.4%	33.7%	74.1%	87.8	82.1%	87.5%	9.97% (active)	80.4%	46.8%	76.4%	71.8%	70.8	81.6%	94.7%	52.9%
CN(C)CCS(=O)(=O)Nc1cc(-c2ccc3ncnc(Nc4ccc(F)c(Cl)c4)c3c2)cnc1Cl	-10.1% (active)	1.48% (active)	-21.5% (active)	-5.38% (active)	7.68% (active)	-21.4% (active)	-17.7% (active)	-31.7% (active)	12.8	-80% (active)	-3.31% (active)	9.31% (active)	-23.2% (active)	-26.8% (active)	-47.2% (active)	-20.9% (active)	10.1	-22.2% (active)	-0.224% (active)	4.73% (active)
C=CC(C)(O)CCC1C(=C)CCC2C(C)(C)CCCC12C (stereo not given)	94.2%	105%	98.3%	102%	112%	126%	72.4%	77.5%	99.6	123%	104%	97.9%	101%	112%	108%	94.5%	99.3	106%	88.1%	111%
COc1ccc(-c2nnc(SCC(=O)N3CCN(c4cc5c(cc4F)c(=O)c(C(=O)O)cn5C4CC4)CC3)o2)cc1OC	101%	103%	96.2%	67%	104%	51.6%	88.6%	101%	69.3	74.1%	99.3%	74.5%	101%	110%	118%	104%	89.1	96.5%	101%	76.2%
CCCCNc1cc(C(=O)O)cc(S(N)(=O)=O)c1Oc1ccccc1	102%	91%	101%	101%	104%	81%	102%	105%	103	98.6%	110%	98.2%	96.2%	122%	91.1%	105%	102	105%	105%	109%
CCOC(=O)C1CSC(C)(C(=O)OCC)N1 (stereo not given)	99.5%	95.5%	104%	90.6%	106%	84.7%	76.7%	98.9%	90.8	105%	108%	103%	98.4%	107%	115%	106%	106	104%	111%	98.7%
O=C(O)c1ccc(-n2cc(/C=N/Nc3ccc(Cl)cc3)c(-c3ccc(F)c(F)c3)n2)cc1	84.9%	95%	72.5%	107%	93.1%	81.5%	47.6%	78.9%	67.2	99.7%	85.4%	7.69% (active)	36%	93%	108%	71.1%	66.6	88.2%	99.4%	57.5%
Nc1ccc(S(=O)(=O)Nc2ccnn2-c2ccccc2)cc1	107%	106%	95%	112%	108%	97.9%	101%	97.7%	105	109%	118%	89%	103%	102%	120%	107%	102	103%	103%	109%

Reference: PubChem BioAssay (NCI)
